Peg3 prom inh-1: Peg3 promoter-driven luciferase inhibitors, primary screen, cell-based, HeLa, luciferase luminescence. 360,000 tested, 1.7% active. HeLa PEG-Prom luciferase reporter, overnight. AID 588405, 2011. inhibition, % at 20 µM;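 active = inhibition of at least 50% at 20 µM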
TROY NFkB inh: inhibitors of TROY-driven NF-kB signaling, primary screen, Q293 LMP1-TROYcd cells, NF-kB luciferase, uHTS. Q293 LMP1-TROYcd NF-kB luciferase reporter, 4 h. inhibition, % at 10 µM. 360,000 tested, 0.98% active;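 active = compounds whose plate-normalised and pattern-corrected inhibition of the luciferase reporter signal at the single screening dose is 50% or more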
CF NFkB block: inhibitors of PAF-induced NF-kB signaling, primary screen, cell-based, GFP fluorescence, uHTS; inhibition, % at 5 µM; AID 588850, 2011; KKLEB NF-kB-GFP reporter, GFP fluorescence overnight; 360,000 tested, 0.86% active;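 active = at least 50% inhibition at 5 µM, scaled per plate between neutral and stimulator controls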;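 note: PAF is a Pseudomonas aeruginosa culture filtrate used as stimulus; plate controls were PAF-stimulated DMSO wells for no effect and unstimulated DMSO wells for full effect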
TWEAK-Fn14 inh: inhibitors of TWEAK-Fn14 signaling, primary screen, luciferase reporter cells, uHTS. inhibition, % at 10 µM. TWEAK-stimulated Fn14 reporter cells, luciferase luminescence, 8 h. 360,000 tested, 2% active; in the data active = inhibition above about 50%
KKLEB cytotox: cytotoxicity in KKLEB CF airway cells, primary screen, cytotoxicity control for CF NF-kB inhibitor project, cell-based, uHTS, fluorescence assay plates. KKLEB CF airway cells viability, ATPlite luminescence, overnight; active compounds read low; cells stimulated with P. aeruginosa culture filtrate. activity change (cytotoxicity), % at 5 µM. 360,000 tested, 0.36% active;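 active = corrected activity change at or below -50% at 5 µM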
HIF-2a inh: HIF-2a reporter inhibitors, primary screen, luminescence, 786-0 RCC cells; 786-0 RCC cells HIF-2a reporter, luciferase luminescence, overnight; inhibition, % at 18.8 µM; 360,000 tested, 0.72% active;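 active = inhibition of the luminescence signal of 40% or more relative to plate controls, in a single-dose primary screen at 18.75 µM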
Peg3 prom inh-2: Peg3 promoter reporter inhibitors, retest, confirmation, cell-based, HeLa, luciferase reporter, single concentration. HeLa PEG-Prom luciferase reporter, luminescence, overnight. 1,300 tested, 84% active. AID 602417, 2012. shares compounds with Peg3 prom inh-1. inhibition, % at 20 µM;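 active = at 20 µM dose, 40% or more inhibition averaged across four replicates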
* hit, by the source's call. An excerpt weighted towards active compounds, which were near 4% of everything screened.

For O=C(Nc1cc(S(=O)(=O)N2CCOCC2)ccc1N1CCCCC1)c1cc(-c2ccccn2)nc2ccccc12 the results were Peg3 prom inh-1 13, TROY NFkB inh 20, CF NFkB block 4, TWEAK-Fn14 inh 29, KKLEB cytotox -12 and HIF-2a inh 11.
Screening Cc1ccc(C(=O)N2CCN(c3ccc([N+](=O)[O-])c(NCc4cccnc4)c3)CC2)cc1 returned Peg3 prom inh-1 56*, TROY NFkB inh 25, CF NFkB block -14, TWEAK-Fn14 inh -14, KKLEB cytotox 3, HIF-2a inh 15 and Peg3 prom inh-2 48*.
Screening O=C(O)CN1C(=O)/C(=C\c2ccccc2OCc2ccc(Cl)cc2Cl)SC1=S returned Peg3 prom inh-1 55*, TROY NFkB inh 80*, CF NFkB block -20, TWEAK-Fn14 inh 97*, KKLEB cytotox 11, HIF-2a inh 66* and Peg3 prom inh-2 65*.
Screening CC1CCC(=NO)C(=NO)C1 (stereo not drawn) returned Peg3 prom inh-1 0, TROY NFkB inh 6, CF NFkB block -17, TWEAK-Fn14 inh -11, KKLEB cytotox 23 and HIF-2a inh 8.
For CS(=O)(=O)N1CCN(c2ccccc2NC(=O)c2ccc([N+](=O)[O-])o2)CC1 the results were Peg3 prom inh-1 18, TROY NFkB inh -6, CF NFkB block -44, TWEAK-Fn14 inh 6, KKLEB cytotox 2 and HIF-2a inh -14.
Screening CCOc1ccc2nc(NC(=O)c3ccccn3)sc2c1 returned Peg3 prom inh-1 104*, TROY NFkB inh 67*, CF NFkB block -5, TWEAK-Fn14 inh -5, KKLEB cytotox -38, HIF-2a inh -17 and Peg3 prom inh-2 90*.
Screening CC(=O)CCc1ccc(OCC(O)CNCCOc2ccc(C)cc2)cc1 (stereo not drawn) returned Peg3 prom inh-1 8, TROY NFkB inh -5, CF NFkB block 9, TWEAK-Fn14 inh 12, KKLEB cytotox 3 and HIF-2a inh 1.
For COCc1cc(C)nc(SCC(=O)Nc2ccccc2C)c1C#N the results were Peg3 prom inh-1 -1, TROY NFkB inh -6, CF NFkB block -3, TWEAK-Fn14 inh 14, KKLEB cytotox 4 and HIF-2a inh 3.
COc1cccc(Nc2nc(C(N)C3CCCCC3)cs2)n1 (stereo not drawn) was read as Peg3 prom inh-1 96*, TROY NFkB inh -5, CF NFkB block 6, TWEAK-Fn14 inh 19, KKLEB cytotox -5, HIF-2a inh 5 and Peg3 prom inh-2 63*.
For O=C(/C=C/c1ccc2c(c1)OCO2)Nc1nncs1 the results were Peg3 prom inh-1 -167, TROY NFkB inh -23, CF NFkB block 5, TWEAK-Fn14 inh 10, KKLEB cytotox -3 and HIF-2a inh -208.
Screening COc1ccc(-c2ccc(/C=C3/C(=N)N4C(C)=CSC4=NC3=O)o2)c([N+](=O)[O-])c1 returned Peg3 prom inh-1 22, TROY NFkB inh -1, CF NFkB block -27, TWEAK-Fn14 inh -5, KKLEB cytotox 15 and HIF-2a inh -4.
For CCN(CC)CCCNC(=O)C(C)n1nc(C)c2sc3ccccc3c2c1=O (stereo not drawn) the results were Peg3 prom inh-1 -28, TROY NFkB inh -1, CF NFkB block 14, TWEAK-Fn14 inh -12, KKLEB cytotox -5 and HIF-2a inh 0.
`COc1cc(/C=C/c2ccc3cccc(O)c3n2)c(Br)cc1O` gave Peg3 prom inh-1 98*, TROY NFkB inh -12, CF NFkB block -6, TWEAK-Fn14 inh 20, KKLEB cytotox -10, HIF-2a inh -141 and Peg3 prom inh-2 92*.
`COc1ccc2nc3n(c(=O)c2c1)-c1cc2ccccc2cc1C(=O)NC3Cc1ccc(O)cc1` (stereo not drawn) gave Peg3 prom inh-1 78*, TROY NFkB inh 22, CF NFkB block -4, TWEAK-Fn14 inh 11, KKLEB cytotox -1, HIF-2a inh 17 and Peg3 prom inh-2 86*.
Screening Cc1c(C(=O)Nc2ccc(S(=O)(=O)N(C)C3CCN(C)CC3)cc2)oc2c(Cl)cccc12 returned Peg3 prom inh-1 99*, TROY NFkB inh -31, CF NFkB block -10, TWEAK-Fn14 inh -38, KKLEB cytotox -30, HIF-2a inh -27 and Peg3 prom inh-2 99*.
Screening CC(C)(C)OC(=O)NCc1ccc(CNC(=O)c2nc[nH]c2C(=O)N2CCN(C(=O)OC(C)(C)C)CC2)cc1 returned Peg3 prom inh-1 51*, TROY NFkB inh 22, CF NFkB block -3, TWEAK-Fn14 inh 34, KKLEB cytotox -11, HIF-2a inh 9 and Peg3 prom inh-2 28.
For O=C(Nc1ccc([N+](=O)[O-])cc1)C(=O)Nc1cccc(C(=O)O)c1 the results were Peg3 prom inh-1 64*, TROY NFkB inh -29, CF NFkB block -26, TWEAK-Fn14 inh -15, KKLEB cytotox 12, HIF-2a inh 80* and Peg3 prom inh-2 68*.
`COc1ccc(-c2nc3c4c(ncn3n2)-c2ccccc2CC42CCCC2)cc1` gave Peg3 prom inh-1 -18, TROY NFkB inh 2, CF NFkB block 2, TWEAK-Fn14 inh 18, KKLEB cytotox -1 and HIF-2a inh 19.
CC(=O)N(C)c1ccc(NC(=S)Nc2cccc3ccccc23)cc1 was read as Peg3 prom inh-1 -119, TROY NFkB inh 33, CF NFkB block -41, TWEAK-Fn14 inh 34, KKLEB cytotox 9 and HIF-2a inh -190.
For CCN1CCc2c(sc(NC(=O)c3ccc(S(=O)(=O)N4CCOCC4)cc3)c2C(N)=O)C1 the results were Peg3 prom inh-1 5, TROY NFkB inh 5, CF NFkB block -42, TWEAK-Fn14 inh 8, KKLEB cytotox 3 and HIF-2a inh 12.
Screening O=C(c1ccccc1)N(C(=O)c1ccccc1)c1ncnc2c1C(c1ccccc1)c1c(ccc3ccccc13)O2 (stereo not drawn) returned Peg3 prom inh-1 78*, TROY NFkB inh 10, CF NFkB block 56*, TWEAK-Fn14 inh 47, KKLEB cytotox -4, HIF-2a inh 21 and Peg3 prom inh-2 77*.
`C[C@@]12C(=O)Nc3cc(Cl)ccc3C(=O)N1[C@H]1c3cc(Cl)ccc3OC[C@@H]1[C@@H]2c1ccccc1` gave Peg3 prom inh-1 56*, TROY NFkB inh 9, CF NFkB block 24, TWEAK-Fn14 inh 37, KKLEB cytotox -37, HIF-2a inh -6 and Peg3 prom inh-2 57*.
Screening CC(=O)N1CCN(c2cc(-c3ccccc3)nc3cc(-c4cccc(Cl)c4)nn23)CC1 returned Peg3 prom inh-1 55*, TROY NFkB inh 34, CF NFkB block 6, TWEAK-Fn14 inh 55*, KKLEB cytotox -1, HIF-2a inh -27 and Peg3 prom inh-2 58*.
